Sampled rows, rich in hits. Any-hit rate of the full collection: about 5%.
Tb PYK inh – blocks Trypanosoma brucei pyruvate kinase; Q57TT1; TbPYK enzyme, Kinase-Glo Plus ATP luminescence, 45 min; Potency, µM (series often up to 76.8 µM), for the others: at the highest dose activity, negative = inhibition, usual class: inhibitors; 0.12% of 410,000 active; AID 624173; note: potency is the fitted concentration of half-maximal effect; nearly all actives have a fitted effect of over 50% in size
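Assay buffer: 50 mM TEA pH 7.2, 100 mM KCl, 10 mM MgCl2, 0.05% BSA, 0.01% Tween-20. Pyruvate kinase from T. brucei plus substrate met compound, then ADP (130 uM final). Luminescence was read post 45 min RT.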
HCMV inh – inhibitors of human cytomegalovirus. HFF cells, HCMV-luciferase reporter, 72 h; hits give low values. activity change, negative = inhibition, % at 57.5 µM. 4.5% of 410,000 active. AID 1259415; in the data active = activity change below about -60%; inconclusive = no clear call, values can overlap the other calls; inactive = above about -39%
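Two compound doses tested in HFFs infected with HCMV-luciferase, MOI 1 PFU/cell, 72 h at 37C. Lysate luminescence read with OneGlo; data normalized against buffer-only and 10uM Salinomycin inhibitor controls.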
LmPK inh – blocks Leishmania mexicana pyruvate kinase activity. Q27686. purified LmPK, Kinase-Glo ATP luminescence, 1 h. Potency, µM (doses to about 57.5 µM), inactives show at the top dose activity change, negative = inhibition, hits mostly inhibitors. 0.37% of 290,000 active; note: potency is the fitted concentration of half-maximal effect
Target sequence (Q27686 whole entry, looked up): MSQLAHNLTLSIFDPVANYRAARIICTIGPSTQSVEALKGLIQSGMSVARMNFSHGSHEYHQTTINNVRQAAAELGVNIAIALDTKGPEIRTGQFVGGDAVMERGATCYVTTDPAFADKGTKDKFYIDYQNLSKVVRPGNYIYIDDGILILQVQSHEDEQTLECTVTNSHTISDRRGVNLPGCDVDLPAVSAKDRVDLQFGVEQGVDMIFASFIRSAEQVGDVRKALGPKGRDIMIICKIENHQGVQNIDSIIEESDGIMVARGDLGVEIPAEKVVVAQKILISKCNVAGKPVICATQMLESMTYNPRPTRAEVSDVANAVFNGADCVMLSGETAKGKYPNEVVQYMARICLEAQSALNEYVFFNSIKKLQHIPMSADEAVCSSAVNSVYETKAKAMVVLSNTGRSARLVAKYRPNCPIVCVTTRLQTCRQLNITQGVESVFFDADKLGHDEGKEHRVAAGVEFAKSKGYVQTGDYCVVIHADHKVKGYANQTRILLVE
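Purified LmPK (0.1 nM) with 0.5 mM PEP and 0.1 mM ADP in imidazole buffer pH 7.2 with MgCl2/KCl, 1 h at room temperature. ATP formed was read by luciferase luminescence and normalized to no-enzyme and uninhibited controls.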
Vaccinia Venus – vaccinia inhibition (Venus reporter). 0.46% of 330,000 active. Potency, µM (highest dose often 36.5 µM), for inactives: at the top dose activity change, negative = inhibition, hits mostly inhibitors. AID 720580. Vaccinia virus Venus reporter expression, fluorescence; calls by dose curve; tested in A549 cells; note: potency is the fitted concentration of half-maximal effect; nearly all actives have a fitted effect of over 30% in size
VACV mCherry inh – vaccinia inhibition (mCherry reporter); Vaccinia virus mCherry reporter infection, fluorescence; Potency, µM (doses to about 36.5 µM), for the others: top-dose activity change, negative = inhibition, hits mostly inhibitors; 0.63% of 310,000 active; AID 720579; calls by dose curve; tested in A549 cells; note: potency is the fitted concentration of half-maximal effect; nearly all actives have a fitted effect of over 35% in size
* hit, by the source's call; [ ] = another dose, or the depositor's remark. Unless noted, calls come from the whole dose curve; as a rule, active = well fitted curve in the direction sought with a large enough effect; inconclusive = small, poorly fitted or top-dose-only effect, or another doubt; inactive = no such curve, though single readings can be large; an effect the other way counts as inactive or inconclusive. % is set by controls: 0 for no effect and ±100 for the full control effect.

How did NC(=O)c1ccccc1OCCOc1ccc(Br)cc1 do in these assays?
Tb PYK inh: 6%; HCMV inh: inconclusive; LmPK inh: -2%; Vaccinia Venus: inconclusive; VACV mCherry inh: -6%

How did CCOc1ccc(CCNC(=O)Cn2nnc(-c3ccc(C(F)(F)F)cc3)n2)cc1OCC do in these assays?
Tb PYK inh: 1%; HCMV inh: 1; Vaccinia Venus: -4%; VACV mCherry inh: 4%

Results for O=C(Nc1ccc(C(=O)OC2CCCCC2)cc1)c1ccncc1 ?
Tb PYK inh: -16%; HCMV inh: -78*; LmPK inh: 2%; Vaccinia Venus: -9%; VACV mCherry inh: inactive

How did Cc1cccc(CN2C(=O)c3ccccc3Sc3ccc(C(=O)NCc4ccco4)cc32)c1 do in these assays?
Tb PYK inh: 6%; HCMV inh: -73*; Vaccinia Venus: -11%; VACV mCherry inh: -10%

How did COc1ccc(-c2cc(-c3ccccc3)c(C#N)c(S(C)(=O)=O)n2)cc1 do in these assays?
Tb PYK inh: 5%; HCMV inh: -66*; LmPK inh: 9%; Vaccinia Venus: -11%; VACV mCherry inh: inactive

Results for CN=C(NC1CCCCC1)c1ccc(Cl)cc1 ?
Tb PYK inh: -5%; HCMV inh: -60*; LmPK inh: -1%; Vaccinia Venus: -5%; VACV mCherry inh: -1%

Results for O=C(O)CN1C(=O)c2cccc(Oc3ccc(Cl)cc3)c2C1=O ?
Tb PYK inh: 4%; HCMV inh: -24; LmPK inh: 2%

How did CC1(C)CC(N2CCN(c3ccccc3)CC2)=CC(=[N+]2CCCC2)C1 do in these assays?
Tb PYK inh: -3%; HCMV inh: -98*; LmPK inh: -6%; Vaccinia Venus: inconclusive; VACV mCherry inh: inconclusive

What do the screens show for `O=C(OCCC12CC3CC(CC(C3)C1)C2)c1ccc(NCc2cc(O)ccc2O)cc1`?
Tb PYK inh: -16%; HCMV inh: -77*; Vaccinia Venus: inconclusive; VACV mCherry inh: -22%

Results for CS(=O)(=O)N(CC(=O)NCc1cccnc1)C1CCCCC1 ?
Tb PYK inh: -8%; HCMV inh: -33; LmPK inh: -2%; Vaccinia Venus: 0%; VACV mCherry inh: 11%

What do the screens show for `Cc1cccc(C(=O)NCCC(=O)N2CCc3ccccc3C2)c1`?
Tb PYK inh: -1%; HCMV inh: inconclusive

What do the screens show for `CCOC(=O)c1cc(-c2ccccc2)n(-c2cccc(C(=O)Nc3ccc(F)c(F)c3)c2)c1C`?
Tb PYK inh: 2%[15.4 µM]; HCMV inh: inconclusive; Vaccinia Venus: -14%; VACV mCherry inh: -23%

Results for C=C1N(C)c2cc([N+](=O)[O-])c(N)cc2C1(C)C ?
Tb PYK inh: -15%; HCMV inh: -4; LmPK inh: -8%; Vaccinia Venus: -16%; VACV mCherry inh: 12%

How did CN1CCN(Cc2nc3ccccc3c(=O)n2Cc2nc(-c3ccc([N+](=O)[O-])cc3)cs2)CC1 do in these assays?
Tb PYK inh: 7%; HCMV inh: inconclusive; LmPK inh: 1%; Vaccinia Venus: 10µM*; VACV mCherry inh: 10µM*

How did Cc1ccc(NC(=O)c2c(C)oc3ccc(O)c(CN(C)Cc4ccccc4)c23)c(C)c1 do in these assays?
Tb PYK inh: 1%; HCMV inh: -67*; Vaccinia Venus: -22%; VACV mCherry inh: -23%

Results for O=C(CCS(=O)(=O)c1ccc(Br)cc1)N1CCN(c2ccc(F)cc2)CC1 ?
Tb PYK inh: -2%; HCMV inh: -65*; LmPK inh: 6%

How did CCN(CC)S(=O)(=O)c1cnccc1N1CCN(c2cccc(Cl)c2)CC1 do in these assays?
Tb PYK inh: -10%; HCMV inh: -29; LmPK inh: 0%; Vaccinia Venus: inconclusive; VACV mCherry inh: -28%

Results for CCc1c(C)nc2ccc(Br)cc2c1SCCC#N ?
Tb PYK inh: -9%; HCMV inh: -83*; LmPK inh: 0%; Vaccinia Venus: -4%; VACV mCherry inh: inactive

How did CCOC(=O)c1cn(Cc2cccc(Cl)c2)nn1 do in these assays?
Tb PYK inh: -2%; HCMV inh: -16; LmPK inh: -1%; Vaccinia Venus: -9%; VACV mCherry inh: inactive

What do the screens show for `COCCCN1CN=C(Nc2nc3ccccc3o2)NC1`?
Tb PYK inh: -5%; HCMV inh: 70; LmPK inh: 2%; Vaccinia Venus: 10%; VACV mCherry inh: -11%

What do the screens show for `O=S(=O)(c1cccc(F)c1)N1CCC(Oc2ccc(-n3cnnn3)cc2)CC1`?
Tb PYK inh: 0%; HCMV inh: -96*; Vaccinia Venus: -23%; VACV mCherry inh: -17%

What do the screens show for `CCOC(=O)c1ccc(Nc2cc(C)nc(N3CCOCC3)n2)cc1`?
Tb PYK inh: 2%; HCMV inh: 25; LmPK inh: 4%; Vaccinia Venus: 13µM*; VACV mCherry inh: 10µM*

How did O=C(COc1ccccc1)NCc1ccccc1 do in these assays?
Tb PYK inh: 4%; HCMV inh: inconclusive; LmPK inh: -6%; Vaccinia Venus: -8%; VACV mCherry inh: -15%

What do the screens show for `Cc1cccc(-n2c(CCn3nc(C)c([N+](=O)[O-])c3C)n[nH]c2=S)c1`?
Tb PYK inh: 8.9µM*; HCMV inh: -1; LmPK inh: inconclusive; Vaccinia Venus: -2%; VACV mCherry inh: 0%

How did CN(C)c1ccc(CNC(=O)C2CCCN(S(=O)(=O)c3ccc4c(c3)oc(=O)n4C)C2)cc1 (stereo unspecified) do in these assays?
Tb PYK inh: -14%; HCMV inh: -105*; Vaccinia Venus: 0%; VACV mCherry inh: 3%

How did CC(c1ccco1)N(C(=O)c1cc(Cl)cc(Cl)c1)c1ccccn1 (stereo unspecified) do in these assays?
Tb PYK inh: 1%; HCMV inh: -62*; LmPK inh: -2%; Vaccinia Venus: -3%; VACV mCherry inh: -17%

How did NS(=O)(=O)c1ccc(N2N=C(c3ccc(Br)cc3)CC2c2ccc(F)cc2)cc1 (stereo unspecified) do in these assays?
Tb PYK inh: 4%; HCMV inh: -17; LmPK inh: 4%; Vaccinia Venus: 11µM*; VACV mCherry inh: 16µM*

What do the screens show for `COc1cc2c(NC3CCN(C)CC3)nc(N3CCCN(C)CC3)nc2cc1OCCCN1CCOCC1`?
Vaccinia Venus: 8.9µM*; VACV mCherry inh: inconclusive

High-throughput results deposited in PubChem BioAssay by National Center for Advancing Translational Sciences (NCATS).
